# Results as given in PubChem BioAssay (Tox21).
# The source made the active and inactive calls. Calls come from the whole dose curve; as a rule, active = well fitted curve in the direction sought with a large enough effect in the repeat runs; inconclusive = weak or mixed curves; inactive = flat fitted curve, though single readings scatter.
# Test: qHTS assay to test for compound auto fluorescence at 590 nm (red) in HepG2 cell free culture (AID 720684)
# Settings: cell-free medium autofluorescence, red 540/590 nm; series mostly up to 46 µM; fluorescence, % of Rose Bengal: at the top concentration
# Source text: U.S. Tox21 Program National Center for Advancing Translational Sciences [NCATS] NIH Chemical Genomics Center [NCGC] U.S. Environmental Protection Agency [EPA] National Institutes of Environmental Health Sciences [NIEHS] National Toxicology Program [NTP] U.S. Food and Drug Administration [FDA] Tox21 Assay Overview: Compound auto fluorescence often interferes with screening of the compound library against various biological targets and signaling pathways. Some of these compounds may have fluorophoric properties. Such properties may interfere with the assay outputs resulting in false positives and/or negatives. To decrease such complications and ensure the compound activities are relevant in terms of biological response, the Tox21 10K compound library was screened for auto fluorescence. From the fluorophores used as reporter signals in our screening assays, the auto fluorescence equivalencies of compounds against three fluorophores have been evaluated: Triamterene, Fluorescein and Rose Bengal sodium for blue, green and red fluorescence, respectively. The fluorescence intensities were measured using Excitation/Emission wavelengths at 405/460nm, 485/535nm and 540/590nm for blue, green and red labels, respectively. This assay includes the red fluorescence data.
# Tox21 Assay Protocol Summary: 5 uL of culture medium (MEM containing 10% FBS) per well was dispensed into black wall/clear bottom 1536-well plates using a Multidrop Combi Dispenser (ThermoFisher Scientific, Waltham, MA). After 23 nL compound or DMSO vehicle was transferred into assay plate by a pintool work station (Kalypsys, San Diego, CA), fluorescence intensities in the assay plates were measured by an Envision (PerkinElmer, Shelton, CT) plate reader using three labels for measuring blue, green and red fluorescence at […] 460, 535 and 590nm respectively.
# % is set by controls: 0 for no effect and ±100 for the full control effect.
Compound,"fluorescence, % of Rose Bengal",outcome
CCOC(=O)C(=O)OCC,-0.31% [at 91.3 µM] (inactive),
CCCc1cc(C(N)=S)ccn1,0.57% (inactive),
N#Cc1ccc(C2CCCc3cncn32)cc1 (stereo not given),0.235% (inactive),
NS(=O)(=O)c1ccccc1Cl,-0.128% [at 91.3 µM] (inactive),
CCCC(=O)O[C@]1(C(=O)CO)CC[C@H]2[C@@H]3CCC4=CC(=O)CC[C@]4(C)[C@H]3[C@@H](O)C[C@@]21C,-0.328% (inactive),
COCCc1ccc(OCC(O)CNC(C)C)cc1 (stereo not given),,inactive
c1ccc(CC2=NCCN2)cc1,-0.79% [at 18.6 µM] (inactive),
NC(CSCC(=O)O)C(=O)O (stereo not given),-0.279% (inactive),
O=C(O)CNC(=O)c1ccc([N+](=O)[O-])cc1,0.235% [at 91.3 µM] (inactive),
CCn1ccnc1CC1COc2ccccc2O1 (stereo not given),-0.002% (inactive),
FC1(F)C(F)(F)C(F)(F)C2(F)C(F)(F)C(F)(F)C(F)(F)C(F)(F)C2(F)C1(F)F (stereo not given),-0.0113% (inactive),
CC1(C)CO[C@@H](CC(=O)O)CN1,-0.0689% (inactive),
CCOC(C)(C)C,0.252% [at 95.7 µM] (inactive),
CN(C)CCCNCCCN(C)C,0.0032% [at 91.3 µM] (inactive),
CCCCCCOC(=O)CCCCC(=O)OCCCCCC,0.0849% [at 91.3 µM] (inactive),
OCCOc1ccc(OCCO)cc1,0.136% [at 95.7 µM] (inactive),
CCOC(=O)CC(C)=O,0.0474% [at 91.3 µM] (inactive),
Oc1ccc(C2CNCCc3c2cc(O)c(O)c3Cl)cc1 (stereo not given),0.519% (inactive),
CC(=O)OC/C=C(\C)CC/C=C(\C)CCC=C(C)C,0.101% [at 91.3 µM] (inactive),
COC(=O)c1ccc(C)cc1C1=NC(C)(C(C)C)C(=O)N1 (stereo not given),0.0375% [at 91.3 µM] (inactive),

Compound,"fluorescence, % of Rose Bengal",outcome
Cn1cc(S(C)=O)c(=O)c2ccc(F)cc21 (stereo not given),-0.0021% (inactive),
CN1C(=O)N(C)C(O)C1O (stereo not given),0.0601% [at 91.3 µM] (inactive),
Cc1cc(O)cc2c1O[C@](C)(CCC[C@H](C)CCC[C@H](C)CCCC(C)C)CC2,,inactive
CCC(C)S (stereo not given),-0.203% [at 3.72 µM] (inactive),
C=CCOCC(CC)(CO)COCC=C,-0.0487% [at 91.3 µM] (inactive),
CCOC(=O)[C@H](CCc1ccccc1)N[C@@H](C)C(=O)N1[C@H](C(=O)O)C[C@@H]2CCC[C@@H]21,-0.0118% (inactive),
Nc1ccccc1S(=O)(=O)O,-0.332% [at 91.3 µM] (inactive),
CC(C)(C)c1nnc(NS(=O)(=O)c2ccccc2)s1,-0.0418% (inactive),
Nc1c[n+](N2CCOCC2)no1,-0.0339% (inactive),
N=C(N)c1ccc(OCCCOc2ccc(C(=N)N)cc2)cc1,-0.169% (inactive),
CC(=O)c1ccccc1O,0.0348% [at 91.3 µM] (inactive),
Cc1cccc(C)c1NC(=O)C(C)N (stereo not given),0.0995% [at 18.6 µM] (inactive),
CCN(CC)CCOCCOC(=O)C1(c2ccccc2)CCCC1,0.755% (inactive),
CC(C)NC(=O)NC(C)C,0.0161% [at 91.3 µM] (inactive),
C1OCOCO1,0.259% [at 95.7 µM] (inactive),
O=[N+]([O-])c1ccc(F)cc1F,-0.316% [at 91.3 µM] (inactive),
Cc1cccn2c(=O)c(-c3nnn[nH]3)cnc12,-0.0625% (inactive),
CCc1nccnc1CC,0.167% [at 18.6 µM] (inactive),
CO[Si](CCCOCC1CO1)(OC)OC (stereo not given),,inactive
C=COCC1CCC(CO)CC1 (stereo not given),0.0011% [at 91.3 µM] (inactive),
